From PubChem BioAssay AID504715 (Sanford-Burnham Center for Chemical Genomics, 2011)
Some of the results follow. Unmarked numbers belong to inactive results.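 Rule for the calls: active = compounds giving 40% or more inhibition at 20 µM in any one of the three replicates; inactive = the rest.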

Target: Uracil-DNA glycosylase (Escherichia coli (strain K12)) (UniProt P12295)
Experiment: E. coli UDG inhibitors, confirmation, counter-screen for APOBEC3G inhibitor project, biochemical, single concentration, fluorescence, FAM/TAMRA oligo (AID 504715);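 note: plate controls were DMSO wells with UDG and oligo for no effect and DMSO wells lacking both for full effect; inhibitors lower the FAM signal released by uracil excision and alkaline cleavage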
Conditions: UDG counterscreen, at 20 µM, stronger effect = higher value

Uracil-DNA glycosylase (Escherichia coli (strain K12)), sequence (P12295 whole entry, looked up): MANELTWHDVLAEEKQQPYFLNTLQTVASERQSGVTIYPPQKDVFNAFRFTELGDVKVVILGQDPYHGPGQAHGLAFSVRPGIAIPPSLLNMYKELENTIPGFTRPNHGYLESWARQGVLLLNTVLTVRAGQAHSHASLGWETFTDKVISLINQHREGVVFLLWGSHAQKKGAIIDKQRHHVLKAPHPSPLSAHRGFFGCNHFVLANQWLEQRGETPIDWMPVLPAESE

SMILES | inhibition [%]
O=c1[nH]c2ccccc2n2c(-c3ccccc3)nnc12 | -5.75
Cc1cccc(-n2c(N)c(C(=O)N3CCN(C)CC3)sc2=S)c1 | -3.91
Cc1n[nH]c(=S)n1/N=C/c1ccc(Br)o1 | -0.61
Fc1ccc(Nc2nnns2)cc1 | 3.44
CCOC(=O)c1sc(=S)n2c1[nH]c(=O)c1ccc(C(=O)OC)cc12 | 1.35
S=c1[nH]nc(Nc2ccccc2)s1 | 6.03
Cc1ccc(NC(=O)c2sc3nc(N)c(C#N)cc3c2N)cc1 | -3.69
Cc1noc(C)c1CSc1nc2cc(S(=O)(=O)N3CCOCC3)ccc2o1 | 1.21
CCOc1cc(C(=S)N2CCOCC2)ccc1O | -2.88
Nc1ccccc1SC(C[N+](=O)[O-])c1ccccc1 (stereo unspecified) | -4.66
S=c1[nH]ccn1-c1ccc(Cl)cc1 | 2.81
Cc1ccc(S(=O)(=O)N(C)CC(=O)NCCc2c[nH]c3ccccc23)cc1 | -2.52
COc1ccccc1-n1c(-c2cc(-c3ccco3)[nH]n2)n[nH]c1=S | -3.83
CC(C)(C)c1nnc(NC(=O)C2c3ccccc3Oc3ccccc32)s1 | -3.35
Cc1ccnc(-n2sc3ccccc3c2=O)n1 | -5.94
CCc1c(C)[nH]c(=S)c(C#N)c1C | -0.5
COc1ccc(OCc2nnc3n2N=C(c2ccccc2)C(CC(=O)O)S3)cc1 (stereo unspecified) | -3.19
COC(=O)c1cccc(-n2[nH]nnc2=S)c1 | -3.23
Cc1cc(-c2n[nH]c(=S)n2/N=C/c2ccco2)n[nH]1 | 2.12
S=c1[nH]nc(-c2ccncc2)n1/N=C/c1ccccc1Cl | -3.82
S=c1[nH]nc2c3c4c(sc3ncn12)CCCC4 | -7.25
